Assay results published in PubChem BioAssay AID1571 (National Center for Advancing Translational Sciences (NCATS), 2009).
Records with an inconclusive call do not appear. Where a call stands in place of a potency, no number is given. Unmarked numbers belong to inactive results. Activity calls are given as the source filed them. Calls come from the whole dose curve; as a rule, active = well fitted curve in the direction sought with a large enough effect; inconclusive = small, poorly fitted or top-dose-only effect, or effect the other way; inactive = flat fitted curve, though single readings scatter.

Test: Total Fluorescence Confirmation Counterscreen for Inhibitors of the Interaction of Thyroid Hormone Receptor and Steroid Receptor Coregulator 2, Fluorescein Fluoroprobe
How it was run: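 Counterscreen flagging optical interferers: compound incubated 5 hr at ambient temperature with 0.6 uM human TRbeta LBD, 20 nM fluorescein-SRC2 peptide and 1 uM T3. Readout is total fluorescence computed as S + 2P; concentration-response % activity reported.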

C=CCNC(=O)/C(C#N)=C/c1c(C)nn(-c2ccc(Cl)cc2)c1Cl
Potency: inactive

CS(=O)(=O)c1ccc(C(=O)OCC(=O)NC(=O)C2CCCCC2)cc1[N+](=O)[O-]
total fluorescence change, positive = fluorescent: 3.5% [at 0.0112 µM]
